The values below come from PubChem BioAssay AID504444 (National Center for Advancing Translational Sciences (NCATS), 2011).

Molecules are shown by their SMILES. Values joined by “and” are separate entries in the source; they are usually repeats but may differ in a detail not shown here. Identical values can stand only once. Screen size: about 360,000 compounds; about 7,500 (2.1%) were called active. Inconclusive results (about 20%) are left out. The call rests on the fitted dose curve; in most records, active means well fitted inhibition curve with a large enough effect; inconclusive means small, poorly fitted or top-dose-only effect, or effect the other way; inactive means flat fitted curve, though single readings scatter. The entries come from a sample that favours actives as a whole. Where a call stands in place of a potency, no number is given.
Potency means the concentration at half of the fitted maximal effect.

A short description of this experiment: Nrf2 qHTS screen for inhibitors. Further: nearly all actives have a fitted effect of over 60% in size. The following applies: A549 ARE-Fluc reporter, luciferase luminescence, 18-24 h; series mostly up to 46 µM. The method, boiled down:
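A549 ARE_Fluc cells (5000/well, 5% FBS OPTI-MEM) pre-incubated 2 h, then treated with compounds 18-24 h at 37C/5% CO2 in concentration-response. CellTiter-Fluor viability read first; BugLite luciferase luminescence after 15 min at room temperature gives Nrf2 activity.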
`CCOCCCNC(=O)c1cn(CC)c2ccc(S(=O)(=O)N3CCc4ccccc4C3)cc2c1=O`: the Potency result was “inactive”.

As for `O=C1CC(c2ccccc2)CC2=C1C(c1ccco1)n1nc(C(F)(F)F)nc1N2` (stereo unspecified), the Potency entry is “inactive”.

For `COc1ccccc1CNC(=O)C(Cc1ccccc1)NS(=O)(=O)c1ccc2c(c1)oc(=O)n2C` (stereo unspecified), the Potency result is “inactive”.

`COc1ccc(CCNC(=O)c2cnc3sc(N4CCCCCC4)nn3c2=O)cc1OC`: the Potency result was “inactive”.

With `CCOC(=O)c1cnc(-n2nc(C)cc2C)nc1Nc1cccc(C(C)=O)c1`, the Potency entry is “inactive”.

As to `COc1ccc(C(CNC(=O)c2cccc(NS(=O)(=O)c3ccc(C)c(F)c3)c2)N2CCCC2)cc1` (stereo unspecified), the Potency result was “inactive”.

Consider `COC(=O)[C@]1(Cc2ccccc2)N[C@H](CN(C)S(=O)(=O)c2ccc(OC(F)(F)F)cc2)[C@@H]2C(=O)N(Cc3ccccc3)C(=O)[C@@H]21`, for which the Potency result was “inactive”.

As to `O=C(Nc1ccccc1)Oc1cccc2cccnc12`, the Potency result is “inactive”.

Take `Cc1ccc(C)c(N2CCN(Cc3nnc(-c4ccccc4)o3)CC2)c1`: the Potency result was “inactive”.

For `O=C(CN1C(=O)c2ccccc2S1(=O)=O)N1CCc2ccccc21`, the Potency was 4.11 µM (active).

On to `COc1cc(/C=N/NC(=O)Nc2ccccc2)ccc1OCCOc1ccccc1C`, for which the Potency is 14.6 µM (active).

For `O=C(CN1C(=O)NC(Cc2ccccc2)(Cc2ccccc2)C1=O)NCC1CCCCC1`, the Potency is 23.1 µM (active).

As for `COc1ccccc1N1CCN(CCCNC(=O)c2cnn(-c3ccccc3Cl)c2C2CCN(C(=O)OC(C)(C)C)CC2)CC1`, the Potency entry was “inactive”.

Take `O=[N+]([O-])c1ccccc1S(=O)(=O)Nc1cccc2cccnc12`: the Potency is 5.8 µM (active) and 11.6 µM (active).

Turning to `COc1ccc(-c2ccc3ncnc(NCc4cccs4)c3c2)cc1OC`, the Potency result is “inactive”.

As to `O=C(CN1CCN(C2CCS(=O)(=O)C2)CC1)N1N=C(c2ccc(Cl)cc2)CC1c1ccco1` (stereo unspecified), the Potency entry is “inactive”.

`O=C(CCCn1c(SCC(=O)c2ccc(F)cc2)nc2ccccc2c1=O)NCc1ccco1`: the Potency was 25.9 µM (active).

For the molecule `CCNS(=O)(=O)c1ccc(CCC(=O)N2CCN(c3cc(Cl)ccc3C)CC2)cc1`, the Potency was 8.2 µM (active).

With `O=C(NCc1ccc2c(c1)OCO2)c1cc([N+](=O)[O-])ccc1N1CCOCC1`, the Potency entry was “inactive”.

Regarding `CCN(CC)S(=O)(=O)c1ccc(N(C)CCc2ccc(OC)c(OC)c2)nc1`, the Potency entry was “inactive”.

In the case of `CCCc1ccc(-c2c(C)sc(NC(=O)c3ccnn3C)c2C#N)cc1`, the Potency was 13 µM (active).

For `C/C(CC(=O)Nc1ccc(C)cc1C)=N\NC(=O)C(C)C`, the Potency result is “inactive”.

Turning to `CCOC(=O)/C(C#N)=C/c1ccc(N2CCCCC2)cc1`, the Potency entry was “inactive”.

For the molecule `COc1ccccc1C(=O)NCCC(=O)N(C)Cc1cccnc1`, the Potency entry was “inactive”.

With `Cc1ccccc1-c1cc(C(=O)NCC2CC2)n(CC2CC(c3cccnc3)=NO2)n1` (stereo unspecified), the Potency result was “inactive”.

Turning to `O=C(NCC1CCCCC1)NCC1CCCCC1`, the Potency entry was “inactive”.

For the molecule `CC1=Nc2cc(C(=O)N3CCC(C)CC3)ccc2Sc2ccc(Cl)cc21`, the Potency was 16.4 µM (active).

Turning to `COC(=O)c1c(NC(=O)C2CC(C)=C(C)CC2C(=O)O)sc2c1CCCCC2` (stereo unspecified), the Potency entry is “inactive”.

For the molecule `Cc1ccc(C)c(-n2c(SCC(=O)O)nc3sc4c(c3c2=O)CCCC4)c1`, the Potency entry was “inactive”.

Regarding `COc1cccc(C2C(C(=O)Nc3ccc(C)cc3C)=C(C)Nc3c(C(=O)Nc4ccccc4)cnn32)c1` (stereo unspecified), the Potency entry was “inactive”.

For `Cc1cc(C)cc(NS(=O)(=O)c2ccc(Oc3ncc(C(F)(F)F)cc3Cl)cc2)c1`, the Potency is 4.11 µM (active).

Consider `COc1cc(C)cc(CN2CCC(Cc3ccccc3)CC2)c1O`, for which the Potency result is “inactive”.

For the molecule `Cc1ccc(NC(=O)C(C)Sc2nnc(C3CC3)n2C2CC2)cc1S(=O)(=O)N1CCOCC1` (stereo unspecified), the Potency result was “inactive”.

Regarding `CN1CCN(C2(CNC(=O)COc3ccc(C(C)(C)C)cc3)CCCCC2)CC1`, the Potency result is “inactive”.

Regarding `CCOC(=O)c1c(C)[nH]c(C)c1S(=O)(=O)N(C)CC(=O)N1CCN(c2ccccc2)CC1`, the Potency result was “inactive”.

In the case of `COc1ccc(N2CCN(C(=O)C3CCCN(C(=O)c4cc5sccc5n4C)C3)CC2)cc1` (stereo unspecified), the Potency entry is “inactive”.

For `CCC(=O)N1CCc2cc(S(=O)(=O)NC(Cc3ccccc3)C(=O)NCc3ccccc3)ccc21` (stereo unspecified), the Potency entry was “inactive”.

For `CC1CC2=C(CC1/C=N/NC(N)=S)C(C)(C)CCC2` (stereo unspecified), the Potency is 23.1 µM (active).

With `CC[C@]1(C(=O)OC)[C@H]2C(=O)N(Cc3ccccc3)C(=O)[C@H]2[C@H]2CN=C(SCc3ccc(Cl)cc3)N21`, the Potency result is “inactive”.

With `Cc1ccc(-c2cnc(NCc3ccc(C(C)C)cc3)n2C)cc1`, the Potency entry is “inactive”.

With `O=C(Cc1ccccc1)NC(=S)Nc1ccc(N2CCCCC2)cc1`, the Potency entry is “inactive”.

Take `COc1ccc(-n2c(=O)c3sc4ccccc4c3n(CC(=O)Nc3cccc(C)c3)c2=O)cc1`: the Potency entry was “inactive”.

For `COc1cc2c(C(=O)O)c(C)n(C)c2c2ccccc12`, the Potency entry was “inactive”.

`CC(C)(C)OC(=O)C[C@@H]1C/C=C\C[C@H](CC(=O)N[C@@H](CO)Cc2ccccc2)C(=O)N[C@H](Cc2ccccc2)COC1=O`: the Potency result was “inactive”.

On to `Cc1nc(N2CCC(C)CC2)c2c(C)c(C(=O)Nc3cc(F)ccc3C)sc2n1`, for which the Potency result is “inactive”.

Take `O=C(CNC(=O)c1ccccc1)OC(C(=O)Nc1cc([N+](=O)[O-])ccc1F)c1ccccc1` (stereo unspecified): the Potency entry was “inactive”.

For the molecule `CCOc1cccc2c1N[C@@H](c1ccc(C(=O)O)cc1)[C@H]1CC=C[C@@H]21`, the Potency entry is “inactive”.

With `Cc1ccc(NS(=O)(=O)c2cc3c(cc2Br)NC(=O)CO3)cc1C`, the Potency result is “inactive”.

For `Cc1ccc(S(=O)(=O)N(C)CC(=O)NCC(c2ccc(F)cc2)N2CCOCC2)cc1` (stereo unspecified), the Potency result is “inactive”.

With `Cc1ccc(OCC(=O)NCCCNC(=O)c2ccco2)cc1C`, the Potency entry is “inactive”.

Take `C#CCOCCOCCOCCNc1nc(N2CCN(C(=O)[C@H](CO)n3cc([C@@H](N)C(C)C)nn3)CC2)nc(N2CCN(C(=O)[C@H](CCC(=O)O)n3cc([C@@H](N)[C@H](C)CC)nn3)CC2)n1`: the Potency entry is “inactive”.

In the case of `CC(=O)c1c(C)[nH]c(C(=O)OCC(=O)Nc2sc3c(c2C#N)CCCC3)c1C`, the Potency is 18.4 µM (active).

For the molecule `COc1ccc2ncc3c(-c4ccc(C)c(C)c4)nn(CC(=O)NC4CCCC4)c3c2c1`, the Potency entry is “inactive”.

As for `CN(Cc1cnccn1)C(=O)c1cc(COc2cccc(C(F)(F)F)c2)on1`, the Potency entry was “inactive”.

For `Cc1ccc(SCC(=O)N2CCN(c3ccc(F)cc3)CC2)cc1`, the Potency entry was “inactive”.

As to `O=C(Cn1c(-c2cccs2)cc2ccccc21)NCCc1ccc(Cl)cc1`, the Potency entry was “inactive”.

Turning to `COc1ccc(N(C)S(=O)(=O)c2cccc3nsnc23)cc1`, the Potency result was “inactive”.

Consider `CC(NC(=O)c1ccccc1)C(=O)OCC(=O)Nc1cccc(S(=O)(=O)N2CCCC2)c1` (stereo unspecified), for which the Potency entry was “inactive”.

As for `Cc1cc(NC(=O)COC(=O)COc2ccc(Cl)cc2C)c([N+](=O)[O-])cc1C`, the Potency result was “inactive”.

Regarding `Cc1ccc(Oc2nc(-c3ccccn3)nc3ccccc23)cc1`, the Potency entry is “inactive”.

As to `O=C(NCc1cccs1)C1CCN(S(=O)(=O)c2ccc3c(c2)OCCO3)CC1`, the Potency entry is “inactive”.

For the molecule `CC(=O)c1ccc(NC(=O)c2nc3nc(C)cc(C(F)F)n3n2)cc1`, the Potency entry was “inactive”.

On to `CC(C)N(C(=O)[C@H]1C[C@H](CC(=O)NCCC2=CCCCC2)C(=O)N2CCc3c([nH]c4cc(CCC(=O)N(C)C)ccc34)[C@]12C)C(C)C`, for which the Potency entry was “inactive”.

As for `COc1cc(/C=N/NC(=O)c2ccoc2C)ccc1OCCN1CCCCC1`, the Potency result is “inactive”.

As for `O=C(/C=C/c1cccc(C(F)(F)F)c1)N1CCN(c2ccccn2)CC1`, the Potency was 23.1 µM (active).

As to `COc1cccc(Oc2ccc(N)cc2)c1`, the Potency entry is “inactive”.

As for `CN(NS(=O)(=O)c1cccs1)c1ncc(C(F)(F)F)cc1Cl`, the Potency result was “inactive”.

Turning to `Cc1c(C(=O)Nc2cccc(S(=O)(=O)N3CCOCC3)c2)oc2ccccc12`, the Potency entry is “inactive”.

As for `CCC(CO)Oc1cc(NCc2ccccc2)c2ncn(C3CCCC3)c2c1` (stereo unspecified), the Potency entry was “inactive”.

In the case of `Cc1nc2sc3c(c2c(=O)n1NC(=O)CCl)CCCC3`, the Potency entry is “inactive”.

Take `COc1cc(CC(=O)Nc2nc(-c3ccc(F)c(F)c3)cs2)cc(OC)c1OC`: the Potency is 11.6 µM (active).

`COc1ccc(N2CCN(C(=O)CCc3nc(-c4ccc(C)cc4)no3)CC2)cc1`: the Potency result is “inactive”.

As to `COc1ccc(CNC(=O)c2cc3c(s2)-c2ccccc2OC3)cc1`, the Potency result is “inactive”.

Turning to `CC1CCc2sc(C(=O)NCC(c3ccco3)N3CCCCC3)cc2C1` (stereo unspecified), the Potency result is “inactive”.

For `O=C(N/N=C/c1cccc(OC(=O)c2ccc([N+](=O)[O-])cc2)c1)c1cccnc1`, the Potency result was “inactive”.

Regarding `O=C(Nc1nnc(-c2ccccc2)o1)c1cccc(S(=O)(=O)N2CCOCC2)c1`, the Potency was 20.6 µM (active).

As to `CCOc1ccc(S(=O)(=O)Nc2ccc3oc4c(c3c2)CC(C)CC4)cc1` (stereo unspecified), the Potency entry is “inactive”.

For `CCCCC[C@@H]1C=C(C(=O)O)[C@H](c2ccc(C#N)cc2)N1S(=O)(=O)c1ccc(C)cc1`, the Potency result is “inactive”.

Regarding `Cc1ccc(C)n1-c1nnc(N2CCC(C(=O)NCc3ccc(F)cc3)CC2)s1`, the Potency result is “inactive”.

`C=CCOC(=O)C1=C(C)NC(C)=C(C(=O)OCC=C)C1c1cccs1`: the Potency was 20.6 µM (active).

As to `O=S(=O)(c1ccc(Br)cc1)c1nnn2c1nc(NC1CCCCCC1)c1sccc12`, the Potency entry is “inactive”.

Regarding `NC(=O)c1sc2nc3c(c(-c4ccccc4)c2c1N)CCC3`, the Potency was 9.2 µM (active).

Regarding `CCOc1ccc(-c2cc3nc(C4CCN(C(=O)OC(C)(C)C)CC4)c(C(=O)Nc4cccc(CC)c4)cn3n2)cc1`, the Potency result was “inactive”.

For `C[C@]12CCC(=O)C=C1C=CC1C2CC[C@@]2(C)C1CC[C@@]21CCC(=O)O1` (stereo partly specified), the Potency result was “inactive”.

For the molecule `C(=N\N1CCN(c2ccccn2)CC1)/C1=C(N2CCOCC2)C(=C/c2ccccc2)/CC1`, the Potency result was “inactive”.

In the case of `S=C(Nc1cccc(Cl)c1)Nc1ccc2c(c1)OCCO2`, the Potency entry is “inactive”.

Turning to `COc1ccc(-c2noc(CCC(=O)N(C)c3ccccc3C)n2)cc1`, the Potency was 20.6 µM (active).

As for `Cc1[nH]c(=O)c(C(=O)/C=C/c2ccccc2)c2c1CCCC2`, the Potency is 20.6 µM (active).

For the molecule `Cc1nn(Cc2ccc(F)cc2)c(C)c1NC(=O)c1cc(CC(C)C)on1`, the Potency was 20.6 µM (active).

`COc1ccc(NC(=O)COC(=O)CNC(=O)C2CCCCC2)cc1`: the Potency entry is “inactive”.

Take `Cc1sc2ncn(CC(=O)NCCCC(=O)N3CCN(c4ccccc4F)CC3)c(=O)c2c1C`: the Potency result is “inactive”.

In the case of `CC(C)c1ccc(C2CC(=O)N3CN(C4CCCCC4)CSC3=C2C#N)cc1` (stereo unspecified), the Potency result was “inactive”.

Turning to `COc1ccc(NS(=O)(=O)c2ccc(Oc3c(C#N)cccc3C#N)cc2)cc1`, the Potency was 13 µM (active).

Regarding `Cc1ccccc1CS(=O)(=O)CC1Nc2ccc(C(=O)NCc3ccc(Cl)cc3)cc2NC1=O` (stereo unspecified), the Potency result is “inactive”.

On to `Cc1cc(C(=O)NC2CC(C)(C)Cc3c2cnn3-c2ccccc2)n[nH]1` (stereo unspecified), for which the Potency entry is “inactive”.

Regarding `c1ccc(-c2nc(NCc3ccco3)c3ccccc3n2)cc1`, the Potency entry is “inactive”.

Take `CN(C)CCCN(C(=O)c1ccc(S(=O)(=O)N2CCCCCC2)cc1)c1nc2cc3c(cc2s1)OCCO3`: the Potency result is “inactive”.

`O=[N+]([O-])c1ccccc1/C=C/CN1CCCC(CO)C1` (stereo unspecified): the Potency result is “inactive”.

As to `Cc1ccc(NC(=O)CSc2cccc3cccnc23)c(C)c1`, the Potency result was “inactive”.

As to `Cc1ccccc1Cn1nc(C)c(NC(=O)c2cc(-c3ccc(F)cc3)on2)c1C`, the Potency entry was “inactive”.

Regarding `COc1cccc(-c2nc(CS(=O)(=O)CC(=O)NCCc3ccc(OC)c(OC)c3)c(C)o2)c1`, the Potency result was “inactive”.
